Measurements published in paper PMC4336329 (PLoS ONE, 2015).
The campaign covered roughly 310,000 compounds. About 14,000 (4.5%) showed an effect of 50% or more. Effects have a minus sign here. The entries come from a sample that favours strong results as a whole.

Biological target: human ether-à-go-go-related gene (hERG) potassium channel (human, UniProt Q12809)
Experiment: primary screen, population patch clamp on CHO cells stably expressing hERG; higher = less effect of the substance
Experimental: Briefly, Chinese hamster ovary (CHO) cells stably expressing the hERG channel were dislodged from tissue culture flasks and dispensed into PPC plates. […] During the recording, background leak currents were estimated by a 100 ms step to -80 mV from an initial holding potential of -70 mV and subtracted from the subsequent current measurement. The campaign was conducted in two phases using slight differences in recording protocol. In the first phase, the initial voltage pulse used a 100 ms step to -30 mV from a holding potential of -70 mV, a 2 s conditioning step to +25 mV, and a 2 s test step to -30 mV. During the second phase of the screen, the potential during the conditioning step was raised to +45 mV. In both phases of the campaign, a secondary voltage pulse was applied using the same parameters as the second phase initial pulse. The initial and secondary pulses were applied in the absence of compound, and upon application of 1 μM and 10 μM test concentrations. […]
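Further: peak tail current of the secondary pulse compared with the same well before compound.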

Sequence of human ether-à-go-go-related gene (hERG) potassium channel (Q12809 whole entry, looked up): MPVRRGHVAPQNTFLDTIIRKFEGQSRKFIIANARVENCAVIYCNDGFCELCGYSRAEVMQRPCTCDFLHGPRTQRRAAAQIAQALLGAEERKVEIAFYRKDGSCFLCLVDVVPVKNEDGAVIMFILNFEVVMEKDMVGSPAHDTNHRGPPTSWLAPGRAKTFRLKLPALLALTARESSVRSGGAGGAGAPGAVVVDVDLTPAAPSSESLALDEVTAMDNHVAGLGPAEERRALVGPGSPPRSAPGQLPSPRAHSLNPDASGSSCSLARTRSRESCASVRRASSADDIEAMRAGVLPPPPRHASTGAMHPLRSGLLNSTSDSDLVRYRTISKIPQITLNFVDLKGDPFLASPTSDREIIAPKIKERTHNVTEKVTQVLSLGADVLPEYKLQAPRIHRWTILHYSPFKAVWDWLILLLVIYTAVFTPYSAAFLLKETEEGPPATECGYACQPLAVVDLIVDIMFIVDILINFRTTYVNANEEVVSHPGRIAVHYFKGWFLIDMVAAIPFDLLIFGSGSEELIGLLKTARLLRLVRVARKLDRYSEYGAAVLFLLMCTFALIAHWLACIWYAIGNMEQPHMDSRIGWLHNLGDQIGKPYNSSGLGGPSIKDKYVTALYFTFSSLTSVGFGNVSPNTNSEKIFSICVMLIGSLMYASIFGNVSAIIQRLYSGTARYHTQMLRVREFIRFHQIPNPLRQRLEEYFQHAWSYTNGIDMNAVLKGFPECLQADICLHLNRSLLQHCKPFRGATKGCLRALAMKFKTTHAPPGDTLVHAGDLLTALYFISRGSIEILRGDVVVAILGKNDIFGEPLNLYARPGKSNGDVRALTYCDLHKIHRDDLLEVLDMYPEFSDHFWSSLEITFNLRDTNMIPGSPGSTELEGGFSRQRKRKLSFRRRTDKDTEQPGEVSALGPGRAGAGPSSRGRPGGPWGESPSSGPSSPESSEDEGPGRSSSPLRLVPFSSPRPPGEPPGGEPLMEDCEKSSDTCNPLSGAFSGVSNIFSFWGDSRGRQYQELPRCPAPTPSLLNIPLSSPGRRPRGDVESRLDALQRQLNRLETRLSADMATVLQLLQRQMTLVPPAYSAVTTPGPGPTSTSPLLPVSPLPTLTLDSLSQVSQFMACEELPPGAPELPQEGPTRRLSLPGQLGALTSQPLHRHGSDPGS

| Compound | hERG current change (%, negative = inhibition) at 10uM |
| --- | --- |
| CCOC(=O)N1CCC(=NNc2ccnc3cc(Cl)ccc23)CC1 | -32.5% |
| Cc1ccccc1C(=O)Nc1ccccc1N1CCCCC1 | 8.11% |
| COc1ccc(-n2cc(CNCc3cccnc3)c(-c3cccc(F)c3)n2)cc1 | -47.7% |
| COc1ccc(OC)c(/C=C/C(=O)OCC(=O)NC2CCCCCCC2)c1 | -4.68% |
| O=C1CCN(CCc2ccccc2)CCN1[C@H](CSc1ccc(Br)cc1)Cc1ccccc1 | -74.6% |
| CCCNC(=O)OC[C@H]1O[C@H](CCO/N=C/[C@@H](OC)[C@H](C)/C=C/CC(=O)OC)C=C[C@@H]1Oc1ccc(OC)cc1 | -11.1% |
| CC(C)C(=O)N1CCN(c2ccccc2NC(=S)NC(=O)Cc2ccccc2)CC1 | -4.92% |
| CC1(C)C2CCC1(C)C(OC(=O)C[n+]1ccccc1N)C2.[Br-] (stereo not drawn) | -35.3% |
| COc1ccc2c(c1)c(=O)oc1cc(O)ccc12 | 3.99% |
| Cc1cc(C)cc(OCC(=O)O/N=C(\N)c2ccccn2)c1 | -6.54% |
| c1ccc(CN2CCN(c3nc(-c4ccccn4)nc4ccccc34)CC2)cc1 | 5.45% |
| Cc1cccc(C)c1NC(=O)C[n+]1cc(-c2ccccc2)n2c1CCC2.[Cl-] | 11.3% |
| CC(C(=O)NC(N)=O)N1C(=O)NC(c2ccccc2)(c2ccccc2)C1=O (stereo not drawn) | -14.9% |
| Fc1ccc(C2CCCN2Cc2nc(Cc3ccccc3)no2)cc1 (stereo not drawn) | -15.2% |
| Cc1ccc(-n2c(C)nc3ccsc3c2=O)cc1 | 1.42% |
| COc1ccc(S(=O)(=O)Nc2cccc(S(=O)(=O)NC3=NCCC3)c2)cc1[N+](=O)[O-] | 18.6% |
| CN(C)c1cccc(C(=O)NCCCSc2ccccc2)c1 | 4.72% |
| CCOC(=O)c1c(-c2ccc(OC)cc2)csc1NC(=O)CCN1CCOCC1 | -53.2% |
| CCOC(=O)C(C(=O)OCC)C(C)(C)/C(C)=N\Nc1ccc([N+](=O)[O-])cc1[N+](=O)[O-] | -40.8% |
| CC1(C)CC(=O)C=C(C(=O)NC2CCCc3c2cnn3-c2cc(F)cc(F)c2)O1 (stereo not drawn) | -2.03% |
| Cc1cc(S(=O)(=O)Nc2ccc(C(=O)NCC3(N4CCCCC4)CCCCC3)cc2)ccc1F | -66.4% |
| Cc1cc(C)c2nc(N3CCC(C(=O)N4CCCC4)CC3)sc2c1 | -67.7% |
| CCOC(=O)c1cc(-c2nnc(SCC(=O)Nc3ccc(F)cc3)o2)c(C)nc1C | 7.9% |

| Compound | hERG current change (%, negative = inhibition) at 10uM |
| --- | --- |
| Br.N=C1c2ccccc2CN1c1ccc(N2CCOCC2)c(S(=O)(=O)Nc2ccc(Cl)cc2)c1 | -81% |
| Cc1cc(C)cc(NC(=O)C2CCN(c3nc(C)cc(C)n3)CC2)c1 | -3.58% |
| CCCCC1=CC2=CC(=O)C(C)(OC(=O)CC)C(=O)C2=CN1CCOC (stereo not drawn) | -5.6% |
| COC(=O)CSc1nnc(-c2ccc(NS(=O)(=O)c3ccccc3)cc2)o1 | 9.9% |
| COCCN(C(=O)c1ccco1)c1nc(-c2ccccc2)cs1 | 4.36% |
| COC(=O)c1cc2c(N)c(C(=O)c3ccc(Cl)cc3)sc2nc1C(OC)OC | -69.6% |
| CC(C)[C@H](NC(=O)[C@@H]1Cc2ccccc2CN1)C(=O)Nc1ccc2c(c1)OCCO2 | -30.2% |
| O=C(CCCc1ccccc1)c1ccc2c(c1)OCCO2 | -5.25% |
| Cc1ccc2nc(C)cc(N/N=C/c3cccc(O)c3)c2c1 | 12.4% |
| C=CCn1c(SCc2ccccc2C#N)nnc1-c1ccccc1O | -23.7% |
| O=C(Cn1[nH]c(=O)c2ccccc2c1=O)NC1CCN(Cc2ccccc2)CC1 | 0.791% |
| COc1cccc(OC)c1OCC(O)CN1CCN(c2ccc(F)cc2)CC1.Cl (stereo not drawn) | -74.9% |
| CN1CCN(c2ccc(Cl)cc2NC(=O)/C=C/c2ccc(F)cc2)CC1 | -75.6% |
| CCNC(=O)CC1C(=O)N(c2ccc(C)cc2)C(=O)N1CCC(C)C (stereo not drawn) | -2.19% |
| Cc1ccc2c(c1)c1nc3ccccc3nc1n2C | 21.3% |
| COc1cccc(CN(C)CC(=O)Nc2sc3c(c2C#N)CCC3)c1OC | 10.3% |
| CC(=O)N1c2ccc(S(=O)(=O)N3CCC(C(=O)Nc4cc(C)cc(C)c4)CC3)cc2CC1C (stereo not drawn) | 2% |
| O=C(NC1CCCC1)C(c1cccs1)N(C(=O)c1ccco1)c1ccc2c(c1)OCO2 (stereo not drawn) | -33.5% |
| COc1cc(OC)c(NC(=O)c2csc(C)c2)cc1Cl | 14.2% |
| Cn1c(SCC2CCCO2)nnc1-c1cccc([N+](=O)[O-])c1 (stereo not drawn) | 8.76% |
| COC(=O)c1c(NC(=O)c2nc3nc(C)cc(C(F)F)n3n2)sc2c1CCC2 | 5.97% |
| Cc1cccc(NC(=O)CN2CCN(C(=O)C3CCCO3)CC2)c1C (stereo not drawn) | 9.91% |
| Cc1sc2ccccc2[n+]1CC(=O)c1ccccc1.[Br-] | 18.7% |

| Compound | hERG current change (%, negative = inhibition) at 10uM |
| --- | --- |
| COc1ccc(CNc2nnnn2C)cc1 | 20.9% |
| CCCCC1=CC2=CC(=O)C(C)(OC(=O)CC)C(=O)C2=CN1Cc1ccco1 (stereo not drawn) | -32% |
| COc1ccc(OC)c(NS(=O)(=O)c2ccc(-c3coc(C)n3)cc2)c1 | 0.503% |
| COc1ccccc1CNC(=O)CN(C)CC(=O)Nc1cccc(F)c1 | 4.16% |
| CCN(CC)CCn1c(C)nc2c(sc3nc4c(cc32)COC(C)(C)C4)c1=O | -22.3% |
| CCC1CCCCN1CCCNC(=O)c1cn(CC)c2ccc(S(=O)(=O)N3CCc4ccccc4C3)cc2c1=O (stereo not drawn) | -72% |
| CCc1oc(C(=O)OC)cc1CSC(=N)N.Cl | 12% |
| CCOc1ccc(CCNC(=O)Cn2c(-c3nonc3N)nc3ccccc32)cc1OCC | -3.72% |
| CC1CCCCN1CC(O)COCc1ccccc1.Cl (stereo not drawn) | 5.66% |
| CC(C)CCN1CCN(Cc2nc(-c3ccccc3)cs2)CC1CCO (stereo not drawn) | -62.7% |
| COc1ccc(CNc2nc3ccccc3n2C)c(OC)c1 | -25% |
| CN1CCc2nc(NC(=O)COc3ccc4ccccc4c3)sc2C1 | -56.2% |
| COc1cccc(N2CCN(S(=O)(=O)c3cccc4nsnc34)CC2)c1 | -10.6% |
| c1ccc(-c2cnc(CSc3ncnc4sccc34)o2)cc1 | 7.1% |
| Cc1ccc(NC(=S)N(CCN2CCCCC2)Cc2ccco2)cc1C | -80.3% |
| Cc1ccc2[nH]c3c(N4CCOCC4)ncnc3c2c1 | -0.757% |
| Cn1c(SCC(=O)N2CCOCC2)nnc1-c1ccncc1 | 16.3% |
| O=C(NC(=S)N1CCN(C/C=C/c2ccccc2)CC1)c1ccc(F)cc1 | -43.7% |
| Cn1c(N)c(C(=O)COC(=O)CCC2CCCCC2)c(=O)n(C)c1=O | -73.6% |
| Cc1cc(C)c2nc(N3CCN(C(=O)c4ccco4)CC3)sc2c1 | -28.5% |
| CC(Oc1ccc2oc(-c3ccccc3)c(C(=O)O)c2c1)C(=O)O (stereo not drawn) | 14.7% |
| Fc1ccc(CSc2nnc3ccc(-c4ccncc4)nn23)cc1 | -70.1% |
| Cc1ccc2c(c1)N(CC(=O)N1CCN(c3nc4ccccc4s3)CC1)C(=O)C(C)O2 (stereo not drawn) | -54.5% |

| Compound | hERG current change (%, negative = inhibition) at 10uM |
| --- | --- |
| CN(C)S(=O)(=O)N1CCN(c2ccc(Cl)cc2)CC1 | -14.4% |
| Cc1cccc(C(=O)NNS(=O)(=O)c2ccccc2[N+](=O)[O-])c1 | 1.16% |
| CCOc1cc(/C=N/n2cnnc2)ccc1OS(=O)(=O)c1ccccc1 | -57.7% |
| NC(=O)Cn1cc(C(=O)c2cccs2)c2ccccc21 | -2.95% |
| CCn1c(SCc2ccc(F)cc2)nnc1-c1nn(-c2ccccc2)ccc1=O | -35.1% |
| Cc1ccc(CNC(=O)C23CN(Cc4ccccc4)CC2C(c2ccc([N+](=O)[O-])cc2)=NO3)cc1 (stereo not drawn) | -43.7% |
| Cc1ccc(NC(=S)N(CCN(C)C)C(C)c2ccco2)cc1C (stereo not drawn) | -44.3% |
| CCC(Sc1nc2ccccc2o1)C(=O)Nc1nnc(C)s1 (stereo not drawn) | -12.4% |
| CC(=O)NCCC(=O)Nc1cc(S(=O)(=O)N2CCCCC2)ccc1Oc1ccccc1 | -64.9% |
| Cc1oc(-c2ccc(Cl)cc2)nc1CS(=O)CC(=O)NCCCN1CCN(Cc2ccccc2)CC1 (stereo not drawn) | -62.1% |
| O=C(CNC(=O)c1ccc(Cl)cc1Cl)OCN1C(=O)c2ccccc2C1=O | 3.68% |
| COc1ccc(C(CNC(=O)c2cccc(S(=O)(=O)N3CCCC3)c2)N2CCCC2)cc1 (stereo not drawn) | -22.9% |
| CC(O)(C#CCN1CCCCC1)c1ccccc1 (stereo not drawn) | 1.9% |
| CCN1CCN(C(=O)c2ccc(Cl)c(S(=O)(=O)N3CCCCC3)c2)CC1 | -69.8% |
| Clc1cccc(CN2CCC(Cc3ccccc3)CC2)c1 | -27.9% |
| O=C(CCC(=O)N1CCN(c2cccc(Cl)c2)CC1)c1cccs1 | -56.8% |
| CN(C(=O)c1ccc(C#N)cc1)c1nnc(-c2cnccn2)s1 | -8.93% |
| COc1ccc(CC(=O)N2CCN(c3ccccc3)CC2)cc1OC | 18.4% |
| CC(C)(CO)NC(=O)C(Cc1ccccc1)N1C(=O)c2ccccc2C1=O (stereo not drawn) | 17% |
| CC1(C)Cc2c(sc(NC(=O)C(C)(C)C)c2C#N)C(C)(C)N1 | 3.16% |
| CCOC(=O)C1CCN(C(=O)/C=C/c2ccccc2)CC1 | -16.8% |
